# Bioassay records deposited in PubChem by National Center for Advancing Translational Sciences (NCATS).
# TGFb inhibitor: inhibitors of TGF-b signaling. HepG2 CAGA-GFP TGF-b/SMAD3 reporter, GFP fluorescence, 18 h; TGF-beta stimulated, 500 pg/mL final. Potency, µM (doses to about 46.1 µM), without a hit: top-dose activity, negative = inhibition, hits mostly inhibitors. 1.2% of 410,000 active. AID 588855; also: potency is read from the fitted curve at half-maximal effect; % is scaled to controls: 0 for no effect and ±100 for the full control effect; nearly all actives have a fitted effect of over 65% in size
#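 Using HEPG2 CAGA-GFP reporter cells at 1000 cells/well, we pinned test compounds, stimulated with recombinant TGF-beta (500 pg/mL final) and measured total well GFP after 18 h.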
# uPA surface inh: cell surface uPA generation inhibition; cell surface uPA generation assay, qHTS; Potency, µM (series often up to 38.3 µM), inactives show at the highest dose activity change, negative = inhibition, usual class: inhibitors; 0.31% of 330,000 active; AID 540303; active = well fitted inhibition curve with a large enough effect; inconclusive = small, poorly fitted or top-dose-only effect; inactive = no such curve, though single readings can be large or run the other way; tested in mouse RAW 264.7 cells; also: potency is read from the fitted curve at half-maximal effect; % is scaled to controls: 0 for no effect and ±100 for the full control effect; nearly all actives have a fitted effect of over 55% in size
# ATXN2 expr inh: ATXN2 expression inhibition | HEK-293 ATXN2-luciferase reporter, luminescence, 24 h | Potency, µM (highest dose often 57 µM), without a hit: at the highest dose activity change, negative = inhibition, most hits filed as inhibitors | 0.72% of 360,000 active | AID 1745845; also: potency is read from the fitted curve at half-maximal effect; % is scaled to controls: 0 for no effect and ±100 for the full control effect; nearly all actives have a fitted effect of over 55% in size
#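 qHTS (up to 57 uM final) was run with 24 h compound exposure of reporter cells at 37 °C. Each well was multiplexed: SteadyGlo luminescence measured ATXN2-luciferase expression after a fluorogenic Gly-Phe-AFC viability readout (25 uM final).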
# S2 tox: viability counter-screen for ATXN expression inhibitors; S2 cells (HEK-293 line with an ATXN2-luciferase reporter) viability, CellTiter-Fluor protease fluorescence, 24 h; Potency, µM (series often up to 56.7 µM), actives largely listed as cytotoxic; 0.49% of 400,000 active; also: potency is read from the fitted curve at half-maximal effect; nearly all actives have a fitted effect of over 40% in size
# Giardia killer: Giardia lamblia killing; Giardia lamblia trophozoite viability; activity change, % at 7.66 µM, hits read low; 0.15% of 340,000 active; AID 540267; in the data active = activity change below about -80%; inconclusive = between about -30% and that limit;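 also: parasites exposed to compound for two days anaerobically before the ATP read; % is scaled to controls: 0 for no effect and ±100 for the full control effect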
#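 ATP-content bioluminescence gauges trophozoite survival. Cells (100/well) receive compound and incubate anaerobically for 48 hrs at 37 deg C; detection reagent follows for 15-30 min at room temperature.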
# HepG2 tox-1: HepG2 cytotoxicity, counter-screen for TGF-b inhibitors. HepG2 CAGA-GFP viability, ATP luminescence, 18 h. Potency, µM (series often up to 46.1 µM), without a hit: at the top dose activity change, negative = cytotoxicity, actives largely listed as cytotoxic. 0.76% of 410,000 active; also: potency is read from the fitted curve at half-maximal effect
#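 CellTiter-Glo luminescence gave cytotoxicity after 18 hours at 37 degrees C. The cells were HepG2 CAGA-GFP in 1% FBS DMEM, stimulated with 500 pg/mL TGF-beta after compound addition. %Activity was normalised to no-cell wells (complete cell-killing) and DMSO (no toxicity), and curves were fitted and classified.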
# TGFb confirm: TGF-b pathway inhibition, cherry-pick retest; shares compounds with TGFb inhibitor; HepG2 CAGA-GFP TGF-b reporter, GFP fluorescence, 18 h; cells stimulated with TGF-beta, 500 pg/mL; Potency, µM (highest dose often 46.1 µM), inactives show at the highest dose activity, negative = inhibition, usual class: inhibitors; 63% of 1,600 active; AID 720534; also: potency is read from the fitted curve at half-maximal effect; % is scaled to controls: 0 for no effect and ±100 for the full control effect; nearly all actives have a fitted effect of over 65% in size
# HepG2 tox-2: toxic to HepG2 cells in TGF-b counterscreen | shares compounds with TGFb inhibitor | HepG2 CAGA-GFP viability, ATP luminescence, 18 h; cells stimulated with TGF-beta, 500 pg/mL | Potency, µM (doses to about 46.1 µM), for inactives: at the top dose activity, negative = cytotoxicity, hits mostly inhibitors | 27% of 1,600 active | AID 720535; also: potency is read from the fitted curve at half-maximal effect; % is scaled to controls: 0 for no effect and ±100 for the full control effect; nearly all actives have a fitted effect of over 70% in size
# TGFb CCL64 inh: blocks TGF-b signaling in CCL64 reporter cells; Potency, µM (top dose mostly 46.1 µM), inactives show at the highest dose activity, negative = inhibition, hits mostly inhibitors; 41% of 1,600 active; AID 720536; CCL64 CAGA-GFP reporter, TGF-b stimulated, GFP fluorescence, 18 h; shares compounds with TGFb inhibitor; also: potency is read from the fitted curve at half-maximal effect; nearly all actives have a fitted effect of over 65% in size
# COP TGFb inh: blocks TGF-b signaling in HepG2 COP reporter. shares compounds with TGFb inhibitor. Potency, µM (doses to about 46.1 µM), without a hit: top-dose activity, negative = inhibition, actives largely listed as inhibitors. HepG2 COP-GFP TGF-b reporter, GFP fluorescence, 18 h; cells stimulated by added recombinant TGF-beta. 3% of 1,600 active; also: potency is read from the fitted curve at half-maximal effect; nearly all actives have a fitted effect of over 70% in size
# The depositor's hits bear a star; i = inactive; ? = inconclusive; / = not tested or not shown. Compounds with a hit are over-represented: about 2.6% of the library has one in this group of screens. Unless noted, calls follow the shape of the dose curve; as a rule, active = well fitted curve in the direction sought with a large enough effect; inconclusive = small, poorly fitted or top-dose-only effect, or another doubt; inactive = no such curve, though single readings can be large; an effect the other way counts as inactive or inconclusive.
SMILES,TGFb inhibitor,uPA surface inh,ATXN2 expr inh,S2 tox,Giardia killer,HepG2 tox-1,TGFb confirm,HepG2 tox-2,TGFb CCL64 inh,COP TGFb inh
CC(=O)c1ccc(NC(=O)C2CCN(c3nnc(C)c4c(C)n(-c5ccccc5)nc34)CC2)cc1,?,/,/,/,/,-3%,/,/,/,/
COc1cc(=O)n2c(c1C(=O)N(C)Cc1nccs1)CCN(Cc1ccc(F)c(F)c1)CC2,/,/,/,i,/,/,/,/,/,/
CC(C)(C)C(=O)NCCCc1nc2ccccc2n1CCCOc1ccc(Cl)cc1,13µM*,1%,-31%,i,2,-17%,12µM*,-14%,?,11%
CCCCCCN1C[C@@H](n2cc(COC(=O)c3ccccc3)nn2)[C@H](O)C[C@@H]1c1ccccc1,?,/,-12%,?,/,-61%,/,/,/,/
Cc1cccc2c1CC[C@H](CN1CCC(c3c(Cl)cccc3Cl)CC1)C[C@@H]2O,/,/,-24%,/,/,/,/,/,/,/
O=C(COc1ccccc1C(=O)OCC(=O)Nc1cccc2ccccc12)Nc1ccc(Br)cc1,7%,/,/,/,/,2%,/,/,/,/
C#CCOCCOCCOCCNc1nc(N2CCN(C(=O)CCCCCCCCCCNC(=O)[C@@H](CCSC)n3cc(CCO)nn3)CC2)nc(N2CCN(C(=O)CCCCCCCCCCNC(=O)[C@H](CCCN=C(N)N)n3cc(C[C@@H](C)CC)nn3)CC2)n1,?,?,?,16µM*,13,-80%,/,/,/,/
O=C1CC2(CCCC2)CC(=O)N1,/,/,8%,i,/,/,/,/,/,/
COC(=O)c1ccc(/C=C/c2nc3ccccc3c(=O)[nH]2)cc1,-2%,0%,66%,i,-16,8%,/,/,/,/
C=C(C(=O)c1ccccc1)C(C)CC(=O)c1ccccc1 (stereo not drawn),13µM*,-2%,?,/,5,-3%,4.6µM*,15µM*,15µM*,-43%
CCCCCCCCCC[n+]1ccc(/C=C/c2c(C)[nH]c3ccccc23)c2ccccc21,2.5µM*,/,/,/,/,3.2µM*,/,/,/,/
COc1ccc(C(=O)Nc2ccc(C)c(S(=O)(=O)N3CCOCC3)c2)cc1S(=O)(=O)N1CCCC1,11µM*,4%,-19%,i,11,-7%,?,2%,?,2%
Cc1ncoc1C(=O)NCc1nc(-c2cccc(NC(=O)c3ccccn3)c2)oc1C,/,/,/,i,/,/,/,/,/,/
Cc1nc2ccccn2c1C(=O)N/N=C/c1ccc([N+](=O)[O-])cc1,3%,0%,-7%,i,3,-42%,/,/,/,/
Cc1cccc(NC(=O)CSc2n[nH]c(-c3ccncc3)n2)c1,3.5µM*,1%,-13%,i,-17,-16%,5.2µM*,1%,10µM*,3%
CC(C)C[C@@H](CN1CCCC1CN1C(=S)NC[C@@H]1Cc1ccccc1)N1C[C@H](Cc2ccc(O)cc2)N(CCc2ccccc2)C1=S (stereo partly drawn),/,/,-35%,?,/,/,/,/,/,/
O=C(Nc1ccc(N2CCOCC2)c(Cl)c1)c1ccc([N+](=O)[O-])o1,8.9µM*,?,/,?,-89*,13µM*,15µM*,21µM*,13µM*,?
COCCNc1nc(NCc2ccccc2)nc2ccsc12,2.5µM*,/,-8%,i,/,-23%,3.7µM*,?,4.1µM*,57%
COCCNC(=O)c1ccc2c3n(nc2c1)-c1ccccc1CO3,8%,4µM*,23%,i,?,-16%,/,/,/,/
O=C(c1ccc(N2CCC(NCCCn3ncc4ccccc43)CC2)cc1)N1CCc2ccccc2C1,/,/,/,i,/,/,/,/,/,/
O=C(Nc1cccc(-c2csc(Nc3ccc(Cl)cc3)n2)c1)c1cc([N+](=O)[O-])cc(C(F)(F)F)c1,20µM*,?,-15%,/,-11,-22%,8.2µM*,?,5.8µM*,45%
Cc1snc(S(=O)(=O)/C(C#N)=N\Nc2ccccc2)c1C#N,2%,-1%,0%,i,-5,-18%,/,/,/,/
C[C@]12CC[C@@H]3c4ccc(O)cc4C[C@@H](CCCCCCCCCS(=O)CCCC(F)(F)C(F)(F)F)[C@H]3[C@H]1CC[C@H]2O (stereo partly drawn),/,/,-7%,/,/,/,/,/,/,/
O=C(Nc1nccs1)[C@@H]1CC=C[C@@H]2CCN(C3CC3)C(=O)[C@@H]21,2%,/,/,/,/,-2%,/,/,/,/
O=S(=O)(NC1CCCC1)c1ccc(S(=O)(=O)N2CCc3ccccc32)cc1,?,-22%,?,?,3,4%,9.2µM*,-18%,-2%,-11%
CCSc1nnc(NC(=O)Nc2cccc(C)c2)s1,7.9µM*,4%,-7%,i,1,-25%,?,?,?,21%
CCc1ccc(CCC(=O)Nc2ncc(Cc3ccccc3Cl)s2)o1,2µM*,-14%,-10%,i,-1,-34%,?,-19%,-28%,-6%
N=c1n(CCN2CCOCC2)c2ccccc2n1CC(O)COc1ccccc1 (stereo not drawn),1%,-2%,-5%,i,0,-12%,/,/,/,/
CC(C)(C)OC(=O)C[C@H]1C/C=C\C[C@H](CC(=O)NCCO)C(=O)NC[C@H](c2ccccc2)OC1=O,9%,10%,0%,i,-17,-2%,/,/,/,/
CC(=O)c1c(C)n([O-])c2cc(C)ccc2[n+]1=O,9%,-2%,-2%,i,-104*,0%,/,/,/,/
